Columns and labels:
[1] = target: Sphingosine kinase 1 (Homo sapiens) (UniProt Q9NYA1); settings: at 1 µM;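 also: mean SPHK1 inhibition value reported from the GSK PKIS kinase panel screen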
[2] = target: T1, Sphingosine kinase 2 (Homo sapiens) (UniProt Q9NRA0); settings: at 0.1 µM
T1 sequence (whole entry): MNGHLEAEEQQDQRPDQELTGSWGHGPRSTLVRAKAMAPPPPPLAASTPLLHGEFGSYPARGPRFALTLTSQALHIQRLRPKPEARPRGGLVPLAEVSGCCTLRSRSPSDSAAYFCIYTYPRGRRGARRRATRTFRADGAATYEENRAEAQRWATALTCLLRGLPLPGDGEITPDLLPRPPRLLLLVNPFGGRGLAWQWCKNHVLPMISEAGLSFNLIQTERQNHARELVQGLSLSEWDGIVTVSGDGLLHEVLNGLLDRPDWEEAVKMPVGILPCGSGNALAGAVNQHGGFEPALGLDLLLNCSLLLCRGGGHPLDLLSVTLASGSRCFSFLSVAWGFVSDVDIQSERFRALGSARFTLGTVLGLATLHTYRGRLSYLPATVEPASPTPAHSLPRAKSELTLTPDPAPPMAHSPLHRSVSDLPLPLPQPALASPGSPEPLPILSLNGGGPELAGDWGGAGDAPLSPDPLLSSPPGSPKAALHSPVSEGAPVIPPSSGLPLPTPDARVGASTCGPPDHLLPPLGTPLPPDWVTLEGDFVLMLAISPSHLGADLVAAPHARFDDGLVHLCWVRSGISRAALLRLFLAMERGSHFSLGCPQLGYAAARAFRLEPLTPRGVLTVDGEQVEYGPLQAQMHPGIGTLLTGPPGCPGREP

[3] = target: T1, Sphingosine kinase 2 (Homo sapiens); settings: at 1 µM
[4] = target: Casein kinase II subunit alpha (Homo sapiens) (UniProt P68400); settings: at 0.1 µM
Casein kinase II subunit alpha (Homo sapiens), sequence (P68400 whole entry, looked up): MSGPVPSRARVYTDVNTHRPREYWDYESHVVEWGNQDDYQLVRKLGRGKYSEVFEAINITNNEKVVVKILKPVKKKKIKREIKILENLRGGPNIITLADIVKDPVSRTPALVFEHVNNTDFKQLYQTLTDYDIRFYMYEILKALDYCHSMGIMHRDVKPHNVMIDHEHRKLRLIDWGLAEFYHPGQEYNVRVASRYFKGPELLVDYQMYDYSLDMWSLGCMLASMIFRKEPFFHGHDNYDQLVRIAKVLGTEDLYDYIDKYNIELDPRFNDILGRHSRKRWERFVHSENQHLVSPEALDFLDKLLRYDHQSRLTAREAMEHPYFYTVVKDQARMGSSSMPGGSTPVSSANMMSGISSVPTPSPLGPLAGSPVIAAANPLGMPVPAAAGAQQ

[5] = target: Casein kinase II subunit alpha (Homo sapiens) (UniProt P68400); settings: at 1 µM
[6] = target: T2, Inhibitor of nuclear factor kappa-B kinase subunit alpha (Homo sapiens) (UniProt O15111); settings: at 0.1 µM
T2 sequence (whole entry): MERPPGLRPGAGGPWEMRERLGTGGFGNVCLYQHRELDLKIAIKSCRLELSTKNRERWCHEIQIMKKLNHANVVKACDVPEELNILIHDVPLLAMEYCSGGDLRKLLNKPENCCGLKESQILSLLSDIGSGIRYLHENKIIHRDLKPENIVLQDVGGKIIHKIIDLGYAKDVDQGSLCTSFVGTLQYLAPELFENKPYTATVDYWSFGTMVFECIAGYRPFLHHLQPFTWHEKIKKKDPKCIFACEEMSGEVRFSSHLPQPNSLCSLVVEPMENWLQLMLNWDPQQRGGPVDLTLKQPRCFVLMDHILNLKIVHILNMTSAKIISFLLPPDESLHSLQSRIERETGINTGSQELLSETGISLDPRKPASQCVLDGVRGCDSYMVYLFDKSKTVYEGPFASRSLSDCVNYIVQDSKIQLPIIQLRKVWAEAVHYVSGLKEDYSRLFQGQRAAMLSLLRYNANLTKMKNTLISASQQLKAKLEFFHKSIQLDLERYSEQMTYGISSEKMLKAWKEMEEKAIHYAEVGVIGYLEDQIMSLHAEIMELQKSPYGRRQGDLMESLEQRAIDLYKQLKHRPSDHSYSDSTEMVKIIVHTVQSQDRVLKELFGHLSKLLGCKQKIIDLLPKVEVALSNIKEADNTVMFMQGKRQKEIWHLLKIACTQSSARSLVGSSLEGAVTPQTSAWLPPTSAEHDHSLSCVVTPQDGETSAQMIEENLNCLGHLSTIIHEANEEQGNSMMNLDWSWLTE

[7] = target: T2, Inhibitor of nuclear factor kappa-B kinase subunit alpha (Homo sapiens); settings: at 1 µM
[8] = target: T3, Inhibitor of nuclear factor kappa-B kinase subunit beta (Homo sapiens) (UniProt O14920); settings: at 0.1 µM
T3 sequence (whole entry): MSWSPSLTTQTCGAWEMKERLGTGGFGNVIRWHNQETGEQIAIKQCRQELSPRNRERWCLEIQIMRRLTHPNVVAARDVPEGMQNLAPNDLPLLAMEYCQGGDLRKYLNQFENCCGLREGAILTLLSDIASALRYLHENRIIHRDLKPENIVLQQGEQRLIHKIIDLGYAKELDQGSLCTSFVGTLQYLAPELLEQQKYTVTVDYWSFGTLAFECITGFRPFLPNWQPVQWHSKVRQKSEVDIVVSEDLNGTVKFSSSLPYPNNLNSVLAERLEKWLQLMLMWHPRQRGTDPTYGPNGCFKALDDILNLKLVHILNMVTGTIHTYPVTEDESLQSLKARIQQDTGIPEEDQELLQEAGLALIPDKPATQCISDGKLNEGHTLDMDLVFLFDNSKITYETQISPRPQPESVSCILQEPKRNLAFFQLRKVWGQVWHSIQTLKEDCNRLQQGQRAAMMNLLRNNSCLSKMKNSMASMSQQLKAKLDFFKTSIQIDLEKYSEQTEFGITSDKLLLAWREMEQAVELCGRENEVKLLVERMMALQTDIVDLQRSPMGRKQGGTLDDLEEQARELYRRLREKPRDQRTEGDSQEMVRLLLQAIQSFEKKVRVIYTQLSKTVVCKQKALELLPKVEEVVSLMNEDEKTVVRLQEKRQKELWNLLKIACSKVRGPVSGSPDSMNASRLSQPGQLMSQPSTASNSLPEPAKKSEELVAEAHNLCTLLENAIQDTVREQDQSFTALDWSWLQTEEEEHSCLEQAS

[9] = target: T3, Inhibitor of nuclear factor kappa-B kinase subunit beta (Homo sapiens); settings: at 1 µM
[10] = target: T4, Inhibitor of nuclear factor kappa-B kinase subunit epsilon (Homo sapiens) (UniProt Q14164); settings: at 0.1 µM
T4 sequence (whole entry): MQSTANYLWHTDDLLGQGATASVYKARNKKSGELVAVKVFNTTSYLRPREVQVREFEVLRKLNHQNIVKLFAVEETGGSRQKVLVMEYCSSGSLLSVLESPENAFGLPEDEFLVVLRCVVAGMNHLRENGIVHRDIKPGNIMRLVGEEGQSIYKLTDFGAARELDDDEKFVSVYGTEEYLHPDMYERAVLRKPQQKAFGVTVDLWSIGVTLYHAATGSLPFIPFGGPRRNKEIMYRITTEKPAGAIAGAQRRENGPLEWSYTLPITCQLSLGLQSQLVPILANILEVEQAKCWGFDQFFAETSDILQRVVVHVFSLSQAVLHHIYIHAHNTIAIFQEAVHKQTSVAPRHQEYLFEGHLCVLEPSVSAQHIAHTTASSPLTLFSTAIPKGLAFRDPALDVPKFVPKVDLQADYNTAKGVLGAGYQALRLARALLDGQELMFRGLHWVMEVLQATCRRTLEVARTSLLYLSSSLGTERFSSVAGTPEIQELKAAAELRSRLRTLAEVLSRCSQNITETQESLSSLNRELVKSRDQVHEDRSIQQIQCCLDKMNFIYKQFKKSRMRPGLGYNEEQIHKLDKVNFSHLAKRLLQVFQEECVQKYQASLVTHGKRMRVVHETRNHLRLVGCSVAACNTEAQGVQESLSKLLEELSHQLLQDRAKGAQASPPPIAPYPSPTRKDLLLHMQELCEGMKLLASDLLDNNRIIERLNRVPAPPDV

[11] = target: T4, Inhibitor of nuclear factor kappa-B kinase subunit epsilon (Homo sapiens); settings: at 1 µM
[12] = target: T5, Serine/threonine-protein kinase Nek1 (Homo sapiens) (UniProt Q96PY6); settings: at 0.1 µM
T5 sequence (whole entry): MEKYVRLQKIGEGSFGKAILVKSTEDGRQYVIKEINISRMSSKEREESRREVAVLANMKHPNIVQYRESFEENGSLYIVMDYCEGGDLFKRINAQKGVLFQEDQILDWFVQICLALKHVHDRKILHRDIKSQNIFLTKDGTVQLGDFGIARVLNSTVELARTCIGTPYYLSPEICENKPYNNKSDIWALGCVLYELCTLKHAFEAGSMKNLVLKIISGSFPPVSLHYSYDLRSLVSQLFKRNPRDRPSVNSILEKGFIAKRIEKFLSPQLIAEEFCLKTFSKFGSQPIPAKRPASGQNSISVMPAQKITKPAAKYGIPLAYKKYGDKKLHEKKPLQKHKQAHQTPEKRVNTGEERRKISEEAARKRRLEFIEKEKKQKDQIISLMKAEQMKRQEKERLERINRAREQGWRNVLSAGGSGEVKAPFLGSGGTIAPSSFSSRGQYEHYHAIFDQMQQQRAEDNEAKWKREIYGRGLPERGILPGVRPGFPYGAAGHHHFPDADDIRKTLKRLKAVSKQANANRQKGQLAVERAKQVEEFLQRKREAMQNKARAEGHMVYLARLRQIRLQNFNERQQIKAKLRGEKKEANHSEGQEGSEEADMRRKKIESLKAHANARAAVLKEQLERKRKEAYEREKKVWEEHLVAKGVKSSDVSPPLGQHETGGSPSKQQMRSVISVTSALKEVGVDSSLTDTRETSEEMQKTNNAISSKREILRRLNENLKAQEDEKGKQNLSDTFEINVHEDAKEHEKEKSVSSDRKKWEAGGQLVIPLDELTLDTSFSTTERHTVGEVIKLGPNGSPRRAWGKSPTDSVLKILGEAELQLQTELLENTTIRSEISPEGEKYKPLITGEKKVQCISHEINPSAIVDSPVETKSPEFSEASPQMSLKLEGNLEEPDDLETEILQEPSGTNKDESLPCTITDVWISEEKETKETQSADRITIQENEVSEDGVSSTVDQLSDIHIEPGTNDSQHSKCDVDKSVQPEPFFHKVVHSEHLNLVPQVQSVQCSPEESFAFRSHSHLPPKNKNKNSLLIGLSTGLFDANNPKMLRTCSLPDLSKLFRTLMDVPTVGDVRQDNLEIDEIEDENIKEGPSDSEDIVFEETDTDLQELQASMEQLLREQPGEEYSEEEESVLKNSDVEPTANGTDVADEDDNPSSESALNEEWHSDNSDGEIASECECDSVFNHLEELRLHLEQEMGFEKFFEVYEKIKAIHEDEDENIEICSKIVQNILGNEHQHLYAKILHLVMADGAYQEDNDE

[13] = target: T5, Serine/threonine-protein kinase Nek1 (Homo sapiens); settings: at 1 µM
[14] = target: T6, Serine/threonine-protein kinase Nek2 (Homo sapiens) (UniProt P51955); settings: at 0.1 µM
T6 sequence (whole entry): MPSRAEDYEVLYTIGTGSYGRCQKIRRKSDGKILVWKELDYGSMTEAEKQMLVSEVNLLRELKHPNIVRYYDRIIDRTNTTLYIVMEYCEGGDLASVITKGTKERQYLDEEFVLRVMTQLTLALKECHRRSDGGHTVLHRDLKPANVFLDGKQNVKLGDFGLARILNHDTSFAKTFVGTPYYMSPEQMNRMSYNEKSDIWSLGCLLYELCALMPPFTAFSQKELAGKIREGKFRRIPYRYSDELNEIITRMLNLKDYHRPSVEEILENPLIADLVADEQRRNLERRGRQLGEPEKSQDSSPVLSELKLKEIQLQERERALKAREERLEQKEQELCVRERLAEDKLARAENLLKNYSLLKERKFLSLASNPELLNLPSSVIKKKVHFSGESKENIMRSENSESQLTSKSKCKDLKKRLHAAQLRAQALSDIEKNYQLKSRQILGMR

[15] = target: T6, Serine/threonine-protein kinase Nek2 (Homo sapiens); settings: at 1 µM
[16] = target: Serine/threonine-protein kinase Nek6 (Homo sapiens) (UniProt Q9HC98); settings: at 0.1 µM
Serine/threonine-protein kinase Nek6 (Homo sapiens), sequence (Q9HC98 whole entry): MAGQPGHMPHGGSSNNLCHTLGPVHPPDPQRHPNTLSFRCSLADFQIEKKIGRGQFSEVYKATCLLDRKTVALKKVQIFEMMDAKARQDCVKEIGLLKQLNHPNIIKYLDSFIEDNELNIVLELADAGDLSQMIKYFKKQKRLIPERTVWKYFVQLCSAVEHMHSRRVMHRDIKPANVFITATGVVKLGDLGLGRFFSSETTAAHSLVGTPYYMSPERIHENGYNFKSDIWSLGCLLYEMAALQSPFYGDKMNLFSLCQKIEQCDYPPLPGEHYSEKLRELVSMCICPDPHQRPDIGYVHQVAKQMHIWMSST

[17] = target: Serine/threonine-protein kinase Nek6 (Homo sapiens) (UniProt Q9HC98); settings: at 1 µM
[18] = target: Serine/threonine-protein kinase Nek7 (Homo sapiens) (UniProt Q8TDX7); settings: at 0.1 µM
Serine/threonine-protein kinase Nek7 (Homo sapiens), sequence (Q8TDX7 whole entry, looked up): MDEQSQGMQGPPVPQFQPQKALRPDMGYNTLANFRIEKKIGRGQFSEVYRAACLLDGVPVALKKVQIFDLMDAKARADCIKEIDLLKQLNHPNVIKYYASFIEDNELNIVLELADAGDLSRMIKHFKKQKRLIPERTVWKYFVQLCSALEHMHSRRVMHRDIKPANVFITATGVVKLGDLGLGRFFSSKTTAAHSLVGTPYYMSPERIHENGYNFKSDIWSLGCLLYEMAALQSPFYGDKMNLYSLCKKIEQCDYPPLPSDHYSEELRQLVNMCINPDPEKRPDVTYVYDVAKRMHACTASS

[19] = target: Serine/threonine-protein kinase Nek7 (Homo sapiens) (UniProt Q8TDX7); settings: at 1 µM
[20] = target: T7, Serine/threonine-protein kinase Nek9 (Homo sapiens) (UniProt Q8TD19); settings: at 0.1 µM;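 also: reported value is the mean percent inhibition of NEK9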
T7 sequence (whole entry): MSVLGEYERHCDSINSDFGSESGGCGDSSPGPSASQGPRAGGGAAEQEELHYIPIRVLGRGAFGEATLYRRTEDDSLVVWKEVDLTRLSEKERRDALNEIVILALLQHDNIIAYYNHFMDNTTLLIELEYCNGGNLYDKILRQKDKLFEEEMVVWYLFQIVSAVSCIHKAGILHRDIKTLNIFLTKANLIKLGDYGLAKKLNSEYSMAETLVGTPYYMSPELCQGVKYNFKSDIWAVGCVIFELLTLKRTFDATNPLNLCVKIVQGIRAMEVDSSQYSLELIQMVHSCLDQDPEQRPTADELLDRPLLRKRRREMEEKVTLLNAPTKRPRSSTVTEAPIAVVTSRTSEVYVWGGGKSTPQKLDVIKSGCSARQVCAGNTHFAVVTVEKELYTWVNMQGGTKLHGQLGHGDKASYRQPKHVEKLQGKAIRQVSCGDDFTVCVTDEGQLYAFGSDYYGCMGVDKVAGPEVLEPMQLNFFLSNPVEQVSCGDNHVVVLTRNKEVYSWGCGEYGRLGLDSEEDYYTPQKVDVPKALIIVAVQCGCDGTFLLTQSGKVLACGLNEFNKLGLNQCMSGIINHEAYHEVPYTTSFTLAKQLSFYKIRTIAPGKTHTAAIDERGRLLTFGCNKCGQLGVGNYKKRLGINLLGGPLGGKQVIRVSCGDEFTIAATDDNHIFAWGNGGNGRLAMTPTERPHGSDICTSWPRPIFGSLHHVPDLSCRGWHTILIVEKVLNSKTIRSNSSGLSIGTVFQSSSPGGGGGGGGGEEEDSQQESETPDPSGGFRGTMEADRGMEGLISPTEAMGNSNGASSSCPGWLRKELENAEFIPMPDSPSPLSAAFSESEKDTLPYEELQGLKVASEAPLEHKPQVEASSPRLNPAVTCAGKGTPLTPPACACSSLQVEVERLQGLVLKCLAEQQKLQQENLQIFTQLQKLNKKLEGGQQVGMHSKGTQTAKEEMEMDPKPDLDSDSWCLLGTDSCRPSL

Sphingosine kinase 1 (Homo sapiens), sequence (Q9NYA1 whole entry): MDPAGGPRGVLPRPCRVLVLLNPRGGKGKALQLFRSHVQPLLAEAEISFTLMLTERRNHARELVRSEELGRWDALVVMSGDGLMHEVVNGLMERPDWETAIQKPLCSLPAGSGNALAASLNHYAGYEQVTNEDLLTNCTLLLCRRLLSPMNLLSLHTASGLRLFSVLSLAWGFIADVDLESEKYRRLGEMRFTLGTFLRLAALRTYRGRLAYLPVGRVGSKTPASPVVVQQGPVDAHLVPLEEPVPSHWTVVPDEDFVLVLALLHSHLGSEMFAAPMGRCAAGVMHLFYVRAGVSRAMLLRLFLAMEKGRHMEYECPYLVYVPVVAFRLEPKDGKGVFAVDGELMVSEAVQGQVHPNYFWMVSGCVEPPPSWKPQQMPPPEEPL

Structure (SMILES)	inhibition [1]	inhibition [2]	inhibition [3]	inhibition [4]	inhibition [5]	inhibition [6]	inhibition [7]	inhibition [8]	inhibition [9]	inhibition [10]	inhibition [11]	inhibition [12]	inhibition [13]	inhibition [14]	inhibition [15]	inhibition [16]	inhibition [17]	inhibition [18]	inhibition [19]	inhibition [20]
CN(C)CCCNc1nccc(-c2c(-c3ccc(F)cc3)nn3cc(C(F)(F)F)ccc23)n1	-2.46%	-0.03%	-0.25%	1.85%	6.47%	4.46%	-1.7%	1.56%	0%	2.49%	1.28%	2.23%	4.09%	1.87%	1.49%	1.82%	-1.46%	2.85%	1.37%	5.9%
Cc1ccc(NC(=O)c2ccoc2)cc1-c1ccc(C(=O)NCC2CC2)cc1	-2.32%	0.42%	-0.05%	2.64%	1.38%	0.11%	7.23%	3.9%	3.86%	3.64%	2.47%	1.2%	0.36%	3.49%	3.48%	2.49%	0.14%	0.66%	1.16%	5.95%

Source: ChEMBL document CHEMBL1961873, “Compounds: GSK PKIS; Assays: Nanosyn kinase panel” (2012)
